Here are results for 15 molecules from PubChem BioAssay.

In test [1] the test system is TRPC4 beta (transient receptor potential cation channel C4), mouse. In words: activators of mouse TRPC4 channel, confirmation, cell-based, Fluo4 calcium, HEK293 TRPC4beta/mu-opioid, duplicates, 10 µM (AID 2426;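 active = fluorescence ratio normalized to control raised more than 50% in primary screen plus both repeat runs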). To be noted: Fluo4 calcium fluorescence, at 10 µM; active compounds read high.
In test [2] the test system is transient receptor potential cation channel C4 beta (TRPC4), mouse. In words: activators of mouse TRPC4 channel, confirmation, cell-based, second round, Fluo4, HEK293 TRPC4beta/mu-opioid, 1 µM (AID 2461;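 active = primary screen active and over 50% activation in each of two duplicate runs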). Conditions: Fluo4 calcium fluorescence, at 1 µM; active compounds read high.
The test system of test [3] is TRPC4 (transient receptor potential cation channel C4 beta), mouse. In words: positive allosteric modulators of mouse TRPC4, confirmation, cell-based, second round, Fluo-4, HEK293 TRPC4beta/mu-opioid, 1 µM (AID 2554;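 active = primary screen hit whose fluorescence ratio, in both repeats, exceeds the weak agonist control mean by 3 SD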). To be noted: DAMGO EC20, Fluo-4 calcium flux, at 1 µM; active compounds read high.
Test [4] concerns TRPC4 beta (transient receptor potential cation channel C4), mouse. In words: positive allosteric modulators of mouse TRPC4, confirmation, cell-based, Fluo-4, HEK293 TRPC4beta/mu-opioid (AID 2555;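 active = primary screen hit whose calcium fluorescence ratio, in both repeats, exceeds the weak agonist control mean by 3 SD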). Conditions: DAMGO EC20, Fluo-4 calcium flux, at 10 µM; active compounds read high.
The target in test [5] is Short transient receptor potential channel 4 (Mus musculus) (UniProt Q9QUQ5). In words: inhibitors of mouse TRPC4 channel, confirmation, cell-based, Fluo4, HEK293 TRPC4beta/mu-opioid (AID 2636;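 active = calcium signal cut by more than 3 SD below the full-agonist control yet still positive, in both repeats and the earlier primary screen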). To be noted: DAMGO, Fluo4 calcium flux, at 10 µM; active compounds read high.
Sequence of Short transient receptor potential channel 4 (Mus musculus) (Q9QUQ5 whole entry, looked up): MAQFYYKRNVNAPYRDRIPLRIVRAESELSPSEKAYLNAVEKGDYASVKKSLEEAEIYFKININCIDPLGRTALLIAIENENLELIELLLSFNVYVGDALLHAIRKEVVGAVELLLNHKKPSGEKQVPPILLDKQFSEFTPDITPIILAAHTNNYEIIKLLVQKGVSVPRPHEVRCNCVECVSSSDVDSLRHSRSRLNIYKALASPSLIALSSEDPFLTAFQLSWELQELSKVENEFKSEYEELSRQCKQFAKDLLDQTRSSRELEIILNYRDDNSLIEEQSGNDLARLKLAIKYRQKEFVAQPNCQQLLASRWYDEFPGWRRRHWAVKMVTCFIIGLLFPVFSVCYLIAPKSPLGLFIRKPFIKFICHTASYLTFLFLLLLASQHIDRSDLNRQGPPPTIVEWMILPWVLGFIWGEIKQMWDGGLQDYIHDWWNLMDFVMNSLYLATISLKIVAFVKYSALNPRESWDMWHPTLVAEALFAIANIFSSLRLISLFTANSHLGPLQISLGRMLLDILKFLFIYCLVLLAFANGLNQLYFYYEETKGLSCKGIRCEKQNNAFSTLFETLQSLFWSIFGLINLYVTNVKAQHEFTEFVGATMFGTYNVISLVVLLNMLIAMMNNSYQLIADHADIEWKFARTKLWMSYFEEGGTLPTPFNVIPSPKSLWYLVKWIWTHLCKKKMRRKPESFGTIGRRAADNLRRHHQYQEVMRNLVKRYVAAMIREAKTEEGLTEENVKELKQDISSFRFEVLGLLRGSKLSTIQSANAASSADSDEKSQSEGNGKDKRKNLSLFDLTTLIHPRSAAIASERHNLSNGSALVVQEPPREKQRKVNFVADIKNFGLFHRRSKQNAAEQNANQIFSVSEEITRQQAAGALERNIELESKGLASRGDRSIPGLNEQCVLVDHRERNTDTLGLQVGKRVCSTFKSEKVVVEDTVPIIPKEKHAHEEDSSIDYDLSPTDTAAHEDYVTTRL
Test [6] has the same target. In words: inhibitors of mouse TRPC4 channel, confirmation, cell-based, second round, Fluo4, HEK293 TRPC4beta/mu-opioid, 1 µM (AID 2637;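 active = calcium signal ratio cut to more than 3 SD under the fully stimulated control mean yet still positive, in both repeats and the primary screen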;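 for inhibition: percent of integrated ratio relative to wells lacking test compound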). To be noted: Fluo4 calcium flux, DAMGO, at 1 µM; active compounds read high.
Test [7] has the same target. In words: mouse TRPC4 channel activators, dose response, cell-based, HEK293 TRPC4/mu-opioid, Fluo-4 calcium (AID 434937;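 active = primary screen activator hit with a dose response curve and TRPC4 channel activation at any tested dose; inactive = no activation, no dose response, or not a primary hit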).
For test [8] the target is unchanged. In words: TRPC4 positive allosteric modulators, dose response, cell-based, HEK293 TRPC4/mu-opioid, Fluo-4 calcium, EC20 DAMGO (AID 434941;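 active = earlier screen potentiator hit that boosts the TRPC4 ion channel at some dose, with a dose response; inactive = no potentiation, no dose response, or not a prior hit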;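 note: calcium entry triggered by an EC20 dose of DAMGO at the co-expressed mu-opioid receptor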).
For test [9], the target named is Short transient receptor potential channel 6 (Mus musculus) (UniProt Q61143). In words: inhibition of mouse TRPC6 channel, confirmation, selectivity assay for TRPC4 inhibitor project, cell-based, HEK293, membrane potential dye, duplicate (AID 434948;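 active = active in primary screen and both duplicates, each dropping signal beyond three positive-control SD with fluorescence still positive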). To be noted: HEK293 TRPC6, membrane potential dye fluorescence, at 10 µM, stimulated with maximal-effect acetylcholine; active compounds read high.
Sequence of Short transient receptor potential channel 6 (Mus musculus) (Q61143 whole entry, looked up): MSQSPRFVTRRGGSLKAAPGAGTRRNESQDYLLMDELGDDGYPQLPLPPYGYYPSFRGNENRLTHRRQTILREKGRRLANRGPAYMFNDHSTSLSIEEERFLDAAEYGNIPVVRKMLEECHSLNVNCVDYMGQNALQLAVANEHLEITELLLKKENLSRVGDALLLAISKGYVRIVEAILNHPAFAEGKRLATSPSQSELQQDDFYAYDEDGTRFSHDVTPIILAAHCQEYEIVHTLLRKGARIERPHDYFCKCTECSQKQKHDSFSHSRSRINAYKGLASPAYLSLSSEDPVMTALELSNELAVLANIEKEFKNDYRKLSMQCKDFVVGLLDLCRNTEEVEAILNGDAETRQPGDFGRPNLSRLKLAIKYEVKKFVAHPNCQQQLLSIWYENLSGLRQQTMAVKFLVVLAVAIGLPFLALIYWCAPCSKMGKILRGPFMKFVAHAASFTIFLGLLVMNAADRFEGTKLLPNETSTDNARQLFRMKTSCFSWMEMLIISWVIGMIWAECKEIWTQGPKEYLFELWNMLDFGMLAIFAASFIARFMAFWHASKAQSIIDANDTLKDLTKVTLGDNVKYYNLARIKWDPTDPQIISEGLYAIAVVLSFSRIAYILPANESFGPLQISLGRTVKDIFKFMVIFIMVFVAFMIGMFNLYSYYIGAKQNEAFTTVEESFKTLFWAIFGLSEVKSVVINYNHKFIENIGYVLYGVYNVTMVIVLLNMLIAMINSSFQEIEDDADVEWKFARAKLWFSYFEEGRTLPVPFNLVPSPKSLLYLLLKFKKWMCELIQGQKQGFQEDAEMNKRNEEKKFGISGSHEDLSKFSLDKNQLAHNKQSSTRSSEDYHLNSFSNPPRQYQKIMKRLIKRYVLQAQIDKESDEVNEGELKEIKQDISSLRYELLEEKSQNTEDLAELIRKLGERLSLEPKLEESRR

Test [10] shares this target. In words: activation of mouse TRPC6 channel, confirmation, selectivity assay for TRPC4 activator project, cell-based, HEK293, membrane potential dye, duplicate (AID 434950;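 active = membrane potential signal rise above negative control mean plus 3 SD in both duplicates, also active in the earlier TRPC4 screen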). Conditions: HEK293 TRPC6, membrane potential fluorescence, at 10 µM; active compounds read high.
The target is the same in test [11]. In words: TRPC6 potentiation by TRPC4 potentiator hits, confirmation, selectivity assay for TRPC4 potentiator project, HEK293 cells, membrane potential dye, duplicate (AID 434952;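 active = compound raising the membrane signal above positive-control mean plus 3 SD in both repeats, and a primary screen hit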). To be noted: HEK293 TRPC6, membrane potential dye fluorescence, at 10 µM, maximal acetylcholine added after compound; active compounds read high.
Test [12] concerns the target Short transient receptor potential channel 4 (Mus musculus) (UniProt Q9QUQ5). In words: calcium flux activators in TRPC4/5HT1a cells, counter-screen for TRPC4 activator project, cell-based, second counter screen, HEK293 TRPC4/5HT1a, Fluo-4 (AID 434977). Conditions: Fluo-4 calcium flux, at 10 µM; active compounds read high.
Test [13] is described as follows: calcium flux inhibitors in TRPC4/5HT1a cells, confirmation, counter-screen for TRPC4 inhibitor project, cell-based, second counter screen, HEK293 TRPC4/5HT1a, Fluo-4 (AID 434978;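 active = primary screen active whose calcium signal fell more than 3 SD beyond the full-serotonin control mean in both duplicate plates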;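 for outcome: serotonin given first at submaximal then at maximal dose after compound preincubation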). To be noted: Fluo-4 calcium flux, at 10 µM, serotonin added to trigger calcium flux; active compounds read high.
In test [14] the test system is TRPC4 (mouse), co-expressed with 5HT1a in HEK293. In words: calcium flux potentiators in TRPC4/5HT1a cells, confirmation, counter-screen for TRPC4 potentiator project, cell-based, second counter screen, HEK293 TRPC4/5HT1a, Fluo-4 (AID 434979;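 active = signal rise over 3 SD above mean of control wells given weak agonist, in both repeats and first screen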). To be noted: Fluo-4 calcium flux, at 10 µM, serotonin added at its EC20 dose; active compounds read high.
A short description of test [15]: calcium flux activation in mu-opioid HEK293 cells, confirmation, counter-screen for TRPC4 activator project, cell-based, HEK293 mu-opioid receptor line (AID 449723;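 active = hit in primary screen, with calcium signal over 5 SD above buffer well mean in both duplicates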;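 note: counter screen cells carry the mu-opioid receptor alone and lack TRPC4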). To be noted: Fluo-4 calcium fluorescence, at 10 µM; active compounds read high.
Test [16] can be described thus: calcium flux enhancement in mu-opioid HEK293 cells, confirmation, counter-screen for TRPC4 allosteric potentiator project, cell-based, HEK293 mu-opioid receptor line (AID 449724;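 active = calcium signal rise more than 3 SD above the low-dose agonist control mean, in both duplicate plates and the primary screen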;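 note: HEK293 cells carrying mu-opioid receptor only with no TRPC4 channel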). To be noted: Fluo-4 calcium flux, at 10 µM, compound added before EC20 DAMGO stimulus; active compounds read high.

For part of these data: Results with a measured potency or affinity are listed apart. Activity calls are given as the source filed them.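 Rule for the calls, unless noted: active = calcium signal rise above buffer-control mean plus 5 SD in both duplicates, and also a hit in the primary screen; inactive = the rest.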

Take `COC(=O)c1cccc(NC(=S)Nc2cccc(Cl)c2Cl)c1`: the outcome in test [1], in [2], in [3], in test [4], in test [6] and in test [7] was inactive. Moreover, the result in test [8], in test [9], in [10], in test [11], in test [12] and in [13] was inactive. Further, the outcome in test [14], in test [15] and in test [16] was inactive. Besides, in test [5], the inhibition was 78% (active).

As for `CCCOc1ccc(Br)cc1/C=N/O`, the outcome in test [1], in [2], in test [3], in [4], in test [5] and in test [7] was inactive. Further, the outcome in [8], in [9], in test [10], in test [11], in test [12] and in test [13] was inactive. For the same molecule, the result in test [14], in [15] and in test [16] was inactive. Further, the inhibition in [6] was 54% (active).

As to `Cc1nc2scc(-c3ccccc3)c2c(=O)n1N=C1C=CC(=O)C=C1`, the result in [1], in [2], in test [3], in test [4], in [6] and in test [7] was inactive. The result in test [8], in test [9], in test [10], in test [11], in [12] and in test [14] was inactive. Further, the result in test [15] and in [16] was inactive. Moreover, the results for the inhibition in test [5] and in [13] were 69% (active) and 21% (active), respectively.

For the molecule `Cc1ccc(-n2cccn2)c(CN2CCCC(C(=O)c3ccc4c(c3)OCO4)C2)c1` (stereo not given), the result in test [1], in test [2], in test [3], in test [4], in test [6] and in test [7] was inactive. Moreover, the outcome in test [8], in test [10], in [11], in [12], in test [14] and in test [15] was inactive. In test [16], the result was inactive. The inhibition in test [5] was 53% (active); in [9], 28% (active); in test [13], 38% (active).

For the molecule `CCOc1ccc(-c2cc(NC(=O)c3c(F)cccc3F)c(C(=O)O)s2)cc1`, the outcome in [1], in test [2], in test [3], in test [4], in [7] and in [8] was inactive. In addition, the molecule was classed as inactive in test [9], in [10], in [11], in [12], in [14] and in [15]. Moreover, the outcome in test [16] was inactive. The inhibition in test [5] was 98% (active); in test [6], 41% (active); in [13] it was 6.94% (active).

In the case of `COc1ccc(C(CNc2ccc(C(F)(F)F)cn2)N(C)C)cc1OC` (stereo not given), the outcome in test [1], in test [2], in [3], in [4], in test [5] and in [7] was inactive. Further, the result in test [8], in [9], in test [10], in test [11], in [12] and in test [13] was inactive. Moreover, the outcome in test [14], in test [15] and in test [16] was inactive. The inhibition in test [6] is 69% (active).

As for `CCCCn1c(SCC(=O)OCC)nc2c(sc(=S)n2-c2ccccc2OC)c1=O`, the result in test [1], in test [2], in [3], in [4], in [6] and in test [7] was inactive. Besides, the outcome in test [8], in [9], in test [10], in test [11], in test [12] and in test [14] was inactive. The outcome in [15] and in test [16] was inactive. The inhibition in test [5] is 94% (active); in test [13] it was 14% (active).

On to `CCOc1ccc(Br)cc1/C=N/O`, for which the result in [1], in test [2], in test [3], in [4], in test [6] and in test [7] was inactive. The result in [8], in test [10], in test [11], in [12], in test [14] and in [15] was inactive. In test [16], the outcome was inactive. The inhibition was 90% (active) in test [5], 27.5% (active) in [9] and 29.2% (active) in test [13].

As for `Cc1nn(-c2ccccc2)c(Cl)c1CN(C(=O)CCl)c1ccc(Cl)cc1`, the outcome in [1], in [2], in test [3], in test [4], in test [7] and in test [8] was inactive. The outcome in test [9], in test [10], in test [11], in test [12], in [14] and in test [15] was inactive. In addition, the result in test [16] was inactive. For the same molecule, the inhibition is 93% (active) in test [5], 69% (active) in [6] and 2.77% (active) in test [13].

Consider `COCCNc1c2c(nc3ccccc13)CCC2`, for which the result in [1], in test [2], in test [3], in [4], in test [7] and in [8] was inactive. For the same molecule, the call in test [10], in test [11], in test [12], in test [14], in test [15] and in test [16] was inactive. The inhibition in [5] is 100% (active); in [6], 57% (active); in test [9], 37.5% (active); in test [13] it was 11.8% (active).

Take `CCn1c(=N)n(CC(=O)c2ccc(Br)s2)c2ccccc21`: the result in test [1], in [2], in [3], in test [4], in [5] and in [6] was inactive. For the same molecule, the outcome in [7], in [8], in test [10], in [11], in [12] and in [13] was inactive. Also, the outcome in test [14], in test [15] and in test [16] was inactive. In addition, the inhibition in test [9] is 59% (active).

Turning to `O=C(NCCCN1CCN(c2cccc(Cl)c2)CC1)C1CCC(=O)N1Cc1ccccc1Cl` (stereo not given), the result in test [1], in test [2], in test [3], in test [4], in test [7] and in [8] was inactive. Further, the call in [9], in test [10], in test [11], in [12], in test [14] and in test [15] was inactive. Moreover, the result in [16] was inactive. Moreover, the inhibition in [5] is 90% (active); in test [6], 52% (active); in test [13], 35.9% (active).

As to `COc1cc(/C=C2\SC(=S)N(NS(=O)(=O)c3ccc(C)cc3)C2=O)cc(OC)c1OC`, the result in [1], in test [2], in test [3], in test [4], in test [6] and in test [7] was inactive. Further, the result in test [8], in test [9], in test [10], in test [11], in [12] and in [14] was inactive. Also, the outcome in [15] and in test [16] was inactive. The inhibition is 95% (active) in test [5] and 34.5% (active) in test [13].

With `COc1ccc(SC[C@H](Cc2ccccc2)N2CCN(C)CCC2=O)cc1`, the outcome in test [1], in test [2], in test [3], in test [4], in test [7] and in [8] was inactive. The molecule was classed as inactive in test [9], in test [10], in test [11], in test [12], in [13] and in [14]. For the same molecule, the result in test [15] and in [16] was inactive. Also, the inhibition in [5] was 95% (active); in test [6] it was 40% (active).

In the case of `COc1ccccc1N(C(=O)c1snc(C(N)=O)c1N)C(C(=O)NCc1ccccc1)c1ccc(C)o1` (stereo not given), the outcome in [1], in test [2], in test [3], in test [4], in test [5] and in [7] was inactive. Further, the outcome in test [8], in test [9], in test [10], in test [11], in [12] and in test [14] was inactive. Further, the outcome in [15] and in test [16] was inactive. Further, the values for the inhibition in test [6] and in test [13] were 49% (active) and 25.3% (active), respectively.
